Shown are actives, neighbours in structure and some others; about 11% of the full set was active somewhere.
NIH3T3 tox: cytotoxic compounds in NIH 3T3 cells | Potency, µM (highest dose often 96.7 µM), for inactives: at the top dose activity change, negative = cytotoxicity, actives largely listed as inhibitors | NIH 3T3 viability, CellTiter-Glo ATP luminescence, 48-72 h | 94,000 tested, 4.3% active | AID 1345082; also: nearly all actives have a fitted effect of over 55% in size
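Mouse fibroblast NIH 3T3 cells, 400 per well, received compound via pintool and were incubated for 48 or 72 hr prior to CellTiter-Glo ATP luminescence measurement.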
FLuc inh: blocks purified firefly luciferase enzyme activity; AID 1347043; purified P. pyralis luciferase, luminescence, biochemical; P08659; 76,000 tested, 2.5% active; Potency, µM (titrated, usually from 115 µM), usual class: inhibitors; also: nearly all actives have a fitted effect of over 65% in size
Target sequence (P08659 whole entry, looked up): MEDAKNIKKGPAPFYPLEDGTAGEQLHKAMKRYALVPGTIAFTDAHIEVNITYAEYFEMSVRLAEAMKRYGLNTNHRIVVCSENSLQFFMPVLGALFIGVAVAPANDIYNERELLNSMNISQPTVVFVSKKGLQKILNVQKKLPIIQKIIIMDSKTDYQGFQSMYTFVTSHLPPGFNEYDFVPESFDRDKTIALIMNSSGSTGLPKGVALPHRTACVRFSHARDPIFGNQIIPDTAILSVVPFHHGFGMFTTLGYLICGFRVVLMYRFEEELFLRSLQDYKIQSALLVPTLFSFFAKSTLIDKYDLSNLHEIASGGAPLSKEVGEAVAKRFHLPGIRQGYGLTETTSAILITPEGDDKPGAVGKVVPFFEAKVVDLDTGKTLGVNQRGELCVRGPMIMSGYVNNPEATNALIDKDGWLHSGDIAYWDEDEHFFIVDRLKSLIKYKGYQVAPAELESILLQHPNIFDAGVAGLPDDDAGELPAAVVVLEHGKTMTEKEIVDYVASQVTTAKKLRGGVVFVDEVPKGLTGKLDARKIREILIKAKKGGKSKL
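Purified P. pyralis luciferase (10nM final) in 50mM Tris acetate pH 7.5, 10mM Mg acetate, 0.01% Tween-20, 0.05% BSA with 10uM D-luciferin and 10uM ATP. Compounds titrated qHTS. Luminescence imaged on CCD.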
HEK293 tox: cytotoxic compounds in HEK 293 cells | HEK 293 viability, ATP luminescence (CellTiter-Glo), 48-72 h | AID 1345083 | 94,000 tested, 6.6% active | Potency, µM (titrated, usually from 115 µM), for inactives: top-dose activity change, negative = cytotoxicity, hits mostly inhibitors; also: nearly all actives have a fitted effect of over 60% in size
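Cytotoxicity was scored by loss of ATP-coupled luminescence (CellTiter-Glo) in HEK 293 cells. Compound treatment ran 48 or 72 hr at 37 degree Celsius, 5% CO2, 95% humidity.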
NPR1 antag: human Npr1 receptor antagonism; HEK293 hNpr1 GloSensor cGMP, ANP-stimulated luminescence; 76,000 tested, 1.6% active; Potency, µM (titrated, usually from 46.3 µM), without a hit: at the highest dose activity change, negative = inhibition, most hits filed as inhibitors; P16066; calls by dose curve; also: nearly all actives have a fitted effect of over 60% in size
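Compound pre-incubated 30 min at room temperature on GloSensor-loaded HEK293 cells stably carrying hNpr1 and the pGS-40F cGMP biosensor. Stimulation uses hNppA at 0.1 nM final; luminescence is taken at baseline and 20 min post-agonist.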
Starred values were filed as active, the others as inactive; i = inactive; ? = inconclusive; · = not tested or not shown; [ ] = dose if it differs, or a comment. Unless noted, calls follow the shape of the dose curve; as a rule, active = well fitted curve in the direction sought with a large enough effect; inconclusive = small, poorly fitted or top-dose-only effect, or another doubt; inactive = no such curve, though single readings can be large; an effect the other way counts as inactive or inconclusive. % is scaled to controls: 0 for no effect and ±100 for the full control effect; potency is read from the fitted curve at half-maximal effect.

SMILES	NIH3T3 tox	FLuc inh	HEK293 tox	NPR1 antag
O=C1CC2(CCN(C(=O)c3ccc4c(c3)OCO4)CC2)Oc2ccccc21	?	i	?	6%
COc1cccc(-c2cc3c(=O)n(CCNC(=O)c4cccc(Cl)c4)ccn3n2)c1	-15%	?	?	?
O=c1[nH]c(C2CCCN(CC3CCCCC3)C2)nn1-c1ccc(Cl)cc1 (stereo unspecified)	-12%	i	3%	0%
Cn1c2c(c3cc(F)ccc31)CN(C(=O)Nc1cccc(F)c1)CC2	22µM*	?	45µM*	-15%
Cc1ccc(Cc2c(C)nc3c(C(=O)N4CCC(Cc5nncn5CC5CC5)CC4)cnn3c2C)cc1	?	i	?	0%
O=C(Nc1ccncc1)c1ccnc(-c2nnc3ccc(N4CCOCC4)nn23)c1	89µM*	i	-6%[172 µM]	4%[70.6 µM]
O=C(Cc1ccc(F)cc1)NCCNC(=O)c1cccc(-c2ccc(C(F)(F)F)cc2)c1	-27%	·	28µM*	·
O=C(Nc1cccc(Cl)c1)C1CCCN1c1nc2ncccc2o1 (stereo unspecified)	-28%	i	-18%	-1%
CN1CCOc2c(C(=O)NCc3cccnc3)cc(-c3cccc4[nH]ccc34)cc21	?	i	?	2%[70.6 µM]
COc1cc(=O)n2c(c1C(=O)Nc1ccc(N(C)C)cc1)CCCC2	-30%	35µM*	?	-5%
O=C(Nc1cccc2ccccc12)O[C@@H]1CO[C@H]2[C@@H]1OC[C@@H]2Nc1nccc(-c2ccccc2)n1	-25%	i	?	-10%
O=C(Nc1cnc(-c2cccc(Cl)c2)nc1)c1ccccc1F	4%	1µM*	-2%	-15%
O=C(c1cc(F)ccc1F)N1CCN(C(=O)c2nnn3c2COC(c2ccc(Cl)cc2)C3)CC1 (stereo unspecified)	-25%	i	35µM*	?
CCN1c2cc(C(=O)Nc3ccc(F)c(C)c3)ccc2C(=O)N2CCCCCC21 (stereo unspecified)	?	i	40µM*	-18%
COc1ccc(C2Cn3cnc(C(=O)N4CCC(C(=O)NCc5ccco5)CC4)c3CO2)cc1 (stereo unspecified)	i	i	4%	-7%
COc1cccc(CCNC(=O)c2ccc3nnc(C4CCOCC4)n3c2)c1	-24%	·	0%	·
Cc1ccc(C(=O)NC2CCN(c3nc4ncccc4o3)CC2)cc1	-32%[138 µM]	i	-12%[172 µM]	5%[70.6 µM]
CC(=O)N1CCC(N2CC[C@@H](CO)N(C)c3ncccc3C2)CC1	45µM*	i	?	6%[70.6 µM]
O=C(NCc1nnc2c(-c3nc(C4CC4)no3)cccn12)c1cc(F)ccc1Cl	-9%	i	?	7%
O=C(NCc1cc2n(n1)CCN(C1CCCCC1)C2)c1noc2c1CCCC2	-17%	i	-21%	5%
O=C1COc2ccc(-c3cc(F)cc(F)c3)nc2CN1Cc1ccccc1F	?	i	89µM*	1%[70.6 µM]
CC(C)c1ccc(CN2CCc3ncc(C(=O)Nc4ccccc4)n3CC2)cc1	28µM*	i	32µM*	-25%[70.6 µM]
Cc1noc2c(-c3cccnc3NC3CCN(C)CC3)cc(-c3ccccc3)nc12	32µM*	i	63µM*	2%[70.6 µM]
CN(C)c1ccc(CN2CCNc3cc(Nc4cccnc4)ncc3C2)cc1	?	63µM*	?	-9%[70.6 µM]
CCCn1c(C)cnc1CC1CCN(C(=O)NCCc2ccccc2)CC1	-17%	i	1%	2%
SMILES	NIH3T3 tox	FLuc inh	HEK293 tox	NPR1 antag
COc1ncccc1CN1CC[C@@H]2OCC(=O)N(Cc3ccccc3)[C@H]2CC1	100µM*	i	112µM*	-30%[70.6 µM]
O=[S+]1([O-])NC2(CCN(Cc3cccc4ccccc34)C2)CNc2ccccc21 (stereo unspecified)	?	i	40µM*	?
COC(=O)C1=C(C)N=C2SC=C(CC(=O)N3CCCC3)N2C1c1ccc(C)cc1C (stereo unspecified)	25µM*	i	?	?
Cc1noc(-c2ccco2)c1C(=O)NCCOc1ccccc1	?	i	?	-13%
COc1cncc(Nc2cnc3ccc(N(C)Cc4ccc(F)cc4)nn23)c1	?	i	?	?
CC(C)(C)C(=O)N1CCC(C(=O)N2CCC(c3nc4ncccc4[nH]3)CC2)CC1	-18%	·	1%	·
CC(=O)NCCNC(=O)c1ccc(-c2ncc3cnc(-c4cccc(F)c4)cn23)cc1	?	i	-31%[172 µM]	-1%[70.6 µM]
COc1ccc(N2CCN(c3nc(C(=O)NCC4CCCCC4)cs3)CC2)cc1	-10%	i	-26%	-15%
O=C(C1CN(C2CCCCC2)C(=O)N1)N1CCc2ccccc2C1 (stereo unspecified)	?	·	25µM*	·
O=C(Cc1ccccc1)N1CCC2(CC1)CC(c1cccc(C(F)(F)F)c1)=NO2	?	·	45µM*	·
c1ccc(-c2cc(CC3(NCc4ccco4)COC3)no2)nc1	5%[174 µM]	i	5%[172 µM]	11%[70.6 µM]
CC(NC(=O)c1ccc(-c2ccc(N3CCCCCC3)nc2)cc1)c1cccnc1 (stereo unspecified)	25µM*	?	?	?
COC(=O)C1=C(C)N=C2SC=C(CC(=O)NCc3ccccc3)N2C1c1ccccc1C (stereo unspecified)	?	i	45µM*	-5%
CCn1cc(CN(C)C(=O)c2oc3c(C)c(C)ccc3c2C)cn1	?	i	?	-12%
CCO[C@H]1C[C@@H](O)C12CCN(C(=O)c1cc(C(F)(F)F)[nH]n1)CC2	-17%	i	-16%	0%
FC(F)(F)C1CN(c2ccc3cc(Cl)ccc3n2)CCO1 (stereo unspecified)	?	25µM*	?	5%
O=C(NCCc1ccccc1)C1CCCN(c2ccnc3ccnn23)C1 (stereo unspecified)	-29%[138 µM]	·	?	·
CC1(COc2ccccc2)COc2ccc(C(=O)Nc3ccc4[nH]ccc4c3)cc2N1 (stereo unspecified)	35µM*	?	45µM*	?
Cc1ccc(C(=O)Nc2ccc3c(N4CCOCC4)ncnc3c2)cc1F	11µM*	?	?	-11%
COc1ccccc1N1CCN(C(=O)C(C)[C@@H]2CCc3c(C)cc(OCCN4CCOCC4)c(C)c3C2)CC1 (stereo partly specified)	?	i	22µM*	?
C[C@@H]1C(=O)O[C@H]2[C@H]1CC[C@@]1(C)Cc3sc(NC(=O)c4ccc(F)c(Cl)c4)nc3[C@@H](C)[C@H]21	-24%	i	?	-16%
COc1ccc(-c2cc(C(=O)N(C)C)c3cnn(C)c3n2)cc1	-4%[138 µM]	·	2%[172 µM]	·
CCn1c2c(c(=O)n1Cc1ccccc1)CCN(C(=O)c1cccnc1)C2	50µM*	i	i	5%[70.6 µM]
CCOc1ccc(C(=O)Nc2ccc3c(c2)CCC(=O)N3CC(C)C)cc1	?	i	28µM*	?
O=C(Nc1ccccc1)c1cnc2n1CCN(Cc1c[nH]c3ccccc13)CC2	?	i	?	-15%[70.6 µM]
O=C(NCc1ccccc1Cl)C1(c2ccc(Cl)cc2)CCOCC1	-24%	·	?	·

Source: PubChem
